Sampled rows, rich in hits. Any-hit rate of the full collection: about 12%.
JMJD2A Tudor: qHTS Assay for Inhibitors of JMJD2A-Tudor Domain. Lysine-specific demethylase 4A (Homo sapiens), O75164. AlphaScreen JMJD2A-Tudor / H3K4me3 peptide binding. AID 504339, 2011. 390,000 tested, 4.4% active. Potency, µM (titrated, usually from 114 µM), for inactives: top-dose activity change, negative = inhibition, most hits filed as inhibitors; note: % is set by controls: 0 for no effect and ±100 for the full control effect; nearly all actives have a fitted effect of over 50% in size
BAZ2B block: qHTS Assay for Inhibitors of BAZ2B; AlphaScreen BAZ2B-H3K14Ac peptide displacement; Potency, µM (titrated, usually from 114 µM), for inactives: at the highest dose activity change, negative = inhibition, hits mostly inhibitors; 360,000 tested, 4.4% active; AID 504333, 2011; note: % is set by controls: 0 for no effect and ±100 for the full control effect; nearly all actives have a fitted effect of over 60% in size
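BAZ2B 50 nM plus b-H3(5-23)K14Ac 50 nM, PBS pH 7.4/0.01% Tween-20, 30 min RT; compound added (max 110 uM), 30 min RT; streptavidin donor/Ni-chelate acceptor beads 10 ug/mL final, 20 min dark; AlphaScreen read.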
HP1b chromo inh: HTS for Inhibitors of HP1-beta Chromodomain Interactions with Methylated Histone Tails | Chromobox protein homolog 1 (Homo sapiens), P83916 | AlphaScreen HP1-beta / biotin-H3K9me3 peptide binding | Potency, µM (series often up to 114 µM), for the others: top-dose activity change, negative = inhibition, actives largely listed as inhibitors | 390,000 tested, 0.56% active | AID 540317, 2011; note: nearly all actives have a fitted effect of over 70% in size
Target sequence (P83916 whole entry, looked up): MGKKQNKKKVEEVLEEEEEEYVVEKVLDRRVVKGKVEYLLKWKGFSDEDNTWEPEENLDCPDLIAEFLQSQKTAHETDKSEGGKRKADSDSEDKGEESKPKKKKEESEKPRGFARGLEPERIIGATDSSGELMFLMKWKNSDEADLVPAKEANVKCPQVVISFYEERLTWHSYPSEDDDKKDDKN
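HP1-beta protein (50 nM final) preincubated 30 min at room temperature with biotinylated H3(1-18)K9me3 peptide (50 nM) in PBS pH 7.4, 0.01% Tween-20, then compound added for 30 min. AlphaScreen streptavidin donor/nickel chelate acceptor beads (10 ug/mL final), 30 min dark, luminescence read.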
Sfp inh: qHTS Assay for Inhibitors of Bacillus subtilis Sfp phosphopantetheinyl transferase (PPTase) | 4'-phosphopantetheinyl transferase ffp (Bacillus subtilis), Q9F4F7 | Biochemical Sfp PPTase activity, qHTS | Potency, µM, without a hit: largest response in the series, negative = inhibition, actives largely listed as inhibitors | 310,000 tested, 3.5% active | AID 1490, 2009;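 note: the enzyme is Sfp with the accession as filed and its product quenches rhodamine fluorescence; 0% = enzyme reaction without inhibitor and -100% = no enzyme wells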
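Fluorescence-quenching assay: 15 nM Sfp-PPTase preincubated 15 min at room temperature with compound, then 5 uM rhodamine-CoA and 12.5 uM BHQ-2-labelled YbbR peptide added. Fluorescence (ex 525/em 598 nm) read at start and after 30 min; difference gives rate.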
G9a inh: qHTS Assay for Inhibitors of Histone Lysine Methyltransferase G9a. G9a H3K9 monomethylation, AlphaScreen, 2 h. Histone-lysine N-methyltransferase EHMT2 (Homo sapiens), Q96KQ7. AID 504332, 2011. 350,000 tested, 8.8% active. Potency, µM (titrated, usually from 102 µM), for inactives: top-dose activity, negative = inhibition, most hits filed as inhibitors; note: % is set by controls: 0 for no effect and ±100 for the full control effect; nearly all actives have a fitted effect of over 75% in size
Target sequence (Q96KQ7 913-1193 limits assumed): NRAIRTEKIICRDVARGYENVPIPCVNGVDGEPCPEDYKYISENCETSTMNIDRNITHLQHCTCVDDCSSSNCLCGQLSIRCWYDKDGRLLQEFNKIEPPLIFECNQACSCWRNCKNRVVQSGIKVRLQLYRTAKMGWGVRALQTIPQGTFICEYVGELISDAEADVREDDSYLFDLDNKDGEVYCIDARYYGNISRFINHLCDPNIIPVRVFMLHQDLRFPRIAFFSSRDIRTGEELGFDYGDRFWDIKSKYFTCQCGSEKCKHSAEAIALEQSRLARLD
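Using a bead-based AlphaScreen, monomethylated H3K9 product from 2 h room-temperature reactions (G9a 20 nM, peptide 500 nM, SAM 20 uM) was detected with 0.5 ug/mL rabbit anti-H3K9me1 antibody.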
Starred values were filed as active, the others as inactive; ! = repeats disagree; [ ] = another dose, or the depositor's remark. Calls come from the whole dose curve; as a rule, active = well fitted curve in the direction sought with a large enough effect; inconclusive = small, poorly fitted or top-dose-only effect, or another doubt; inactive = no such curve, though single readings can be large; an effect the other way counts as inactive or inconclusive. Potency is the fitted concentration of half-maximal effect.

For CN(C)c1ccc(/C=N/NC(=S)NCc2ccco2)cc1 the results were JMJD2A Tudor -24%[57.1 µM], BAZ2B block inconclusive, HP1b chromo inh 7%, Sfp inh -3% and G9a inh -15%[59 µM].
`Cc1oc2ccc(O)cc2c1C(=O)c1ccc([N+](=O)[O-])cc1` gave JMJD2A Tudor inconclusive, BAZ2B block inconclusive, HP1b chromo inh -26%, Sfp inh -2% and G9a inh inconclusive.
`CCCOC(C(=O)OC1CCN(C)CC1)(c1ccccc1)c1ccccc1` gave Sfp inh 16% and G9a inh inconclusive.
Screening CCOc1ccc2nc(NC(=O)C(CCSC)NS(=O)(=O)c3cccs3)sc2c1 (configuration not stated) returned JMJD2A Tudor 56µM*, BAZ2B block inconclusive, HP1b chromo inh 45%, Sfp inh -4% and G9a inh inconclusive.
`COc1ccc(C=NNc2ccc(S(=O)(=O)Nc3ccccc3C(=O)O)cc2[N+](=O)[O-])c(OC)c1` gave JMJD2A Tudor 35µM* and HP1b chromo inh 20µM*.
CCc1ccc(NC(=O)C2CCN(C(=O)N3CC(CC)Oc4ccccc43)CC2)cc1 (configuration not stated) was read as JMJD2A Tudor inconclusive, BAZ2B block inconclusive, HP1b chromo inh 11% and G9a inh inconclusive.
For CC1CCN(CCCNC(=O)CN2C(=O)CSc3ccc(S(=O)(=O)N4CCC(C)CC4)cc32)CC1 the results were JMJD2A Tudor 56µM*!, BAZ2B block -7%, HP1b chromo inh inconclusive, Sfp inh 10% and G9a inh 4%[59 µM].
Cc1cccc(N(C(=O)c2snc(C(N)=O)c2N)C(C(=O)NCC2CCCO2)c2ccc(N(C)C)cc2)c1C (configuration not stated) was read as JMJD2A Tudor -27%, BAZ2B block 28µM*, HP1b chromo inh -10%, Sfp inh -8% and G9a inh 50µM*.
Screening COCCCNC(=S)NNC(=S)Nc1ccc(OC)cc1 returned JMJD2A Tudor 1.8µM*, BAZ2B block -17%, HP1b chromo inh inconclusive and Sfp inh 50µM*.
Cc1ccc(S(=O)(=O)N(C)C)cc1NC(=S)Nc1cccc2ccccc12 was read as JMJD2A Tudor -27%, BAZ2B block -23%, HP1b chromo inh -9%, Sfp inh -26% and G9a inh inconclusive.
`Nc1ccc(-c2ncc(-c3ccccc3)o2)cc1` gave JMJD2A Tudor inconclusive, BAZ2B block 28µM*, HP1b chromo inh -15%, Sfp inh -12% and G9a inh inconclusive.
Screening O=C(NCCN1CCCCCC1)C1CCC(CNS(=O)(=O)c2cccc3cccnc23)CC1 (configuration not stated) returned JMJD2A Tudor inconclusive, BAZ2B block -32%, HP1b chromo inh 25%, Sfp inh 7% and G9a inh 45µM*.
N#CC1(c2ccccc2)CCC(NCCc2ccccc2)CC1 (configuration not stated) was read as JMJD2A Tudor 50µM*, BAZ2B block 56µM*, HP1b chromo inh 16%, Sfp inh -25% and G9a inh 25µM*.
Screening CCc1ccc(CNC(=O)CN2C(=O)c3cccnc3Oc3ccc(C)cc32)cc1 returned JMJD2A Tudor -7%, BAZ2B block 1%, HP1b chromo inh 16% and G9a inh 0%[59 µM].
CCN1CCN(C(c2cc3cc4c(cc3[nH]c2=O)OCO4)c2nnnn2C(C)(C)CC)CC1 (configuration not stated) was read as JMJD2A Tudor -21%, BAZ2B block -3%, HP1b chromo inh 10%, Sfp inh -6% and G9a inh -37%[59 µM].
`COc1ccc(OC)c(N(CC(=O)NN=C2CCN(C)CC2)S(=O)(=O)c2ccccc2)c1` gave JMJD2A Tudor -1%, BAZ2B block -2%, HP1b chromo inh 30%, Sfp inh 16% and G9a inh 22%.
`Cc1cc(NC(=O)Nc2nnc(N(C)C3CCCCC3)s2)ccc1Br` gave JMJD2A Tudor -14%, BAZ2B block 50µM*, HP1b chromo inh 12% and G9a inh 5%[59 µM].
For Cc1nc2ccccn2c(=O)c1NC(=O)c1ccc(F)c(F)c1 the results were JMJD2A Tudor -8%, BAZ2B block 5%, HP1b chromo inh 21%[57 µM] and G9a inh -17%[59 µM].
